Rows were chosen to be rich in hits. Some 2.2% of all compounds tested hit in one or more screens of this group.
Calb FLC = C. albicans growth modulation with fluconazole; growth inhibition, % (test concentration not listed); actives 0.57% (n = 300,000); C. albicans CaCi-2 (fluconazole-resistant clinical isolate) + fluconazole, Alamar Blue growth, 48 h; AID 1979;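 active = growth inhibition above about 58% in most replicates, limit read from the data, passing the limit was not always enough; inconclusive = exactly half the replicates above a set limit; inactive = most replicates below a set limit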;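 also: all wells also contain fluconazole at 8 µg/ml as a sub-toxic cotreatment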
PfHsp90 yeast 2 = growth inhibition of yeast expressing Plasmodium Hsp90. S. cerevisiae expressing PfHsp90, BacTiter-Glo ATP, 48 h; yeast lacking PDR1 and PDR3 efflux regulators. inhibition, % at 9.4 µM. actives 0.32% (n = 310,000);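 active = every replicate shows inhibition above about 80%, whatever the replicate mean, limit read from the data; inconclusive = mean inhibition reaches the set limit but some replicate falls short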
Shn3 inh set2 = reduces Shn3 3'UTR luciferase signal in osteoblasts. inhibition, % at 12.5 µM. actives 0.52% (n = 360,000). Clone20 osteoblast Shn3 3'UTR firefly luciferase, 24 h. AID 588674;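 active = mean inhibition of at least 75% with every replicate also reaching 75%; inconclusive = mean inhibition at least 75% but some replicate below; inactive = mean inhibition below 75%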
Beta cell apopt = beta cell apoptosis inhibition | INS-1E cytokine-induced death, ATP luminescence, 48 h; percent of positive-control rescue, neutral wells zero | AID 435005 | protection from apoptosis, % (concentration not given with the values) | actives 0.8% (n = 300,000);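 active = Every replicate reaches about 75%, or at least half do and their mean reaches it too, limit read from the data; inconclusive = At least half of replicates reach the limit but their mean does not; inactive = Under half of replicates reach the limit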;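 also: higher means more ATP so stronger rescue from cytokine killing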
CSC inhib = cancer stem cell inhibition; cancer stem cell-like cells viability, luminescence; inhibition, % at 7.5 µM; actives 1.1% (n = 300,000); AID 2717; in the data active = inhibition above about 75%; inconclusive = no clear call, values can overlap the other calls; tested in HMLE shEcad cells
Hits are given with their value.

For Cc1ccc(-c2nnc3c(C(F)(F)F)nc4ccccc4n23)cc1 the results were Calb FLC inactive, PfHsp90 yeast 2 inactive, Shn3 inh set2 inactive, Beta cell apopt inactive and CSC inhib inactive.
For O=C(Nc1nnc(SCC(=O)N2CCCc3ccccc32)s1)c1ccccc1 the results were Calb FLC inactive, PfHsp90 yeast 2 inactive, Shn3 inh set2 inactive, Beta cell apopt inactive and CSC inhib inactive.
For Cc1cc(C)cc(C(=O)Nc2nnc(SCC(=O)N3CCCc4ccccc43)s2)c1 the results were Calb FLC inactive, PfHsp90 yeast 2 inactive, Shn3 inh set2 inactive, Beta cell apopt inactive and CSC inhib 75.
Screening O=C1CCC[C@@H]2Cc3nc4cc5c(cc4cc3[C@@H]3CCN1[C@H]23)OCO5 returned PfHsp90 yeast 2 inactive and Shn3 inh set2 inactive.
`O=C(Nc1cccc(C(=O)NC2CC2)c1)c1ccccc1` gave PfHsp90 yeast 2 inactive and Shn3 inh set2 inactive.
For Cc1noc(C)c1COc1ccc(C(=O)N2CCCC(C(F)(F)F)C2)cc1 (configuration not stated) the results were Calb FLC inactive, PfHsp90 yeast 2 inactive, Shn3 inh set2 inactive, Beta cell apopt inactive and CSC inhib inactive.
Screening C=C1C(=O)C23CCC4C(C)(C(=O)OC)CCCC4(C)C2CCC1(O)C3 (configuration not stated) returned PfHsp90 yeast 2 104.4 and Shn3 inh set2 96.0.
Screening CCOc1ccc(OCc2ccc(C(=O)N/N=C(\C)c3ccccn3)cc2)cc1 returned Calb FLC inconclusive, PfHsp90 yeast 2 inactive, Shn3 inh set2 91.5, Beta cell apopt 102.1 and CSC inhib inactive.
O=C1c2cccnc2C(=O)N1CNc1ccc(Cl)cc1 was read as Calb FLC 134, PfHsp90 yeast 2 inactive, Shn3 inh set2 inactive, Beta cell apopt inactive and CSC inhib inactive.
Screening COc1ccccc1/C=N/NC(=O)c1ccc(NC(=O)c2cccc([N+](=O)[O-])c2)cc1 returned Calb FLC inactive, Beta cell apopt inactive and CSC inhib inactive.
For OCc1ccc(O)c2ncccc12 the results were Calb FLC 106.8, PfHsp90 yeast 2 inactive, Shn3 inh set2 inactive, Beta cell apopt 106.6 and CSC inhib inactive.
CCc1ccc(C(=O)COC(=O)[C@@H](NC(N)=O)[C@@H](C)CC)cc1 was read as Calb FLC inactive, PfHsp90 yeast 2 inactive, Shn3 inh set2 inactive, Beta cell apopt inactive and CSC inhib inactive.
`COc1cc(-c2noc(C)c2C#Cc2ccccn2)cc(OC)c1OC` gave Calb FLC inactive, PfHsp90 yeast 2 inactive, Shn3 inh set2 inactive, Beta cell apopt inactive and CSC inhib 82.
Screening O=C(NCc1nc(-c2ccc(C(F)(F)F)cc2)no1)Nc1cc(Cl)cc(Cl)c1 returned Calb FLC inactive, PfHsp90 yeast 2 inactive, Shn3 inh set2 inactive, Beta cell apopt 110 and CSC inhib 134.
Screening CCOc1ccc(N(CC(=O)Nc2ccc(C)c(C)c2)S(C)(=O)=O)cc1 returned Calb FLC inactive, PfHsp90 yeast 2 inactive, Shn3 inh set2 inactive, Beta cell apopt inactive and CSC inhib inactive.
CC1(C(=O)N2CCCCC2)CCN1C(=O)Cc1ccc(-c2ccccc2)cc1 (configuration not stated) was read as Shn3 inh set2 inactive.
Screening COc1ccc(-c2cccc(C3CC=CC4C3C(=O)N(Cc3ccccc3)C4c3ccc(OC)c(Cl)c3)c2)cc1 (configuration not stated) returned Calb FLC inactive, PfHsp90 yeast 2 inactive, Shn3 inh set2 inactive, Beta cell apopt inactive and CSC inhib inactive.
Cc1nnc(NC(=O)c2nc(S(=O)(=O)Cc3ccccc3)ncc2Cl)s1 was read as Calb FLC inactive, PfHsp90 yeast 2 inactive and Shn3 inh set2 92.
Screening COc1ccc(/C=C/C(=O)NC(=S)Nc2ccccc2C(=O)NC2CCCCC2)cc1 returned Calb FLC inconclusive, PfHsp90 yeast 2 inactive, Shn3 inh set2 inactive, Beta cell apopt 79 and CSC inhib inactive.
`O=C(Nc1ccc([N+](=O)[O-])cc1)C1CC1(c1ccccc1)c1ccccc1` (configuration not stated) gave Calb FLC inactive, PfHsp90 yeast 2 inactive, Shn3 inh set2 inactive, Beta cell apopt inactive and CSC inhib inactive.
Screening CC1CN(C(=O)CCNC(=O)c2ccccc2Cl)CC(C)O1 (configuration not stated) returned Calb FLC inactive, PfHsp90 yeast 2 inactive, Shn3 inh set2 inactive, Beta cell apopt inactive and CSC inhib inactive.
Screening Cc1ccccc1NC1=C/C(=N\S(=O)(=O)c2cccs2)c2ccccc2C1=O returned Calb FLC inactive, PfHsp90 yeast 2 inactive, Shn3 inh set2 98, Beta cell apopt 98 and CSC inhib inactive.
Screening COc1cc([N+](=O)[O-])cc(/C=N/NC(=O)c2ccc(NC(=O)c3ccc(C)cc3)cc2)c1O returned Calb FLC 102, PfHsp90 yeast 2 inactive and Shn3 inh set2 inactive.
For CCCOc1cc(N)ccc1C(=O)OCCN(CC)CC the results were PfHsp90 yeast 2 inactive, Shn3 inh set2 inactive and CSC inhib inactive.
Cc1cccc(N2CCN(C(=O)CSCc3c(C)noc3C)CC2)c1C was read as Calb FLC inactive, PfHsp90 yeast 2 inactive, Shn3 inh set2 85 and CSC inhib inactive.
COc1cccc(C(=O)OCC(=O)NC23CC4CC(CC(C4)C2)C3)c1 was read as PfHsp90 yeast 2 inactive, Shn3 inh set2 inactive, Beta cell apopt inactive and CSC inhib inactive.
For CCOC(=O)N1CCN(Cc2ccc(O)c3ncccc23)CC1 the results were Calb FLC 82.4, Beta cell apopt inactive and CSC inhib inactive.
Screening CCN(CC)c1ccc(Nc2nc(N3CCOCC3)c3ccccc3n2)cc1 returned Calb FLC inactive, PfHsp90 yeast 2 inactive, Shn3 inh set2 inactive, Beta cell apopt inactive and CSC inhib inactive.
Screening O=C(/C=C/Sc1ccccc1)c1ccccc1 returned Calb FLC inactive, PfHsp90 yeast 2 inactive, Shn3 inh set2 inactive, Beta cell apopt inactive and CSC inhib inactive.
CCCCNc1c(-c2ccc(OC)c(SC(C)CC)c2)nc2ccc(C)cn12 (configuration not stated) was read as PfHsp90 yeast 2 inactive, Shn3 inh set2 inactive, Beta cell apopt 120 and CSC inhib 100.
`O=C(O)c1cccc(N/N=C(\N=Nc2ccccc2)c2ccccc2)c1` gave Calb FLC inactive, PfHsp90 yeast 2 inactive, Shn3 inh set2 inactive, Beta cell apopt inactive and CSC inhib 88.
Screening COc1ccccc1NC(=O)CCC(=O)OCc1ccc(Cl)cc1 returned Calb FLC inactive, PfHsp90 yeast 2 inactive, Shn3 inh set2 inactive and Beta cell apopt inactive.
Screening C[C@@H]1CN([C@@H](C)CO)C(=O)Cc2cc(NC(=O)Nc3ccc(C(F)(F)F)cc3)ccc2O[C@@H]1CN(C)S(=O)(=O)c1ccc(Cl)cc1 returned PfHsp90 yeast 2 inactive, Shn3 inh set2 inactive, Beta cell apopt inactive and CSC inhib 131.9.
For CC(=O)Oc1ccc(C#C/C=C2\c3ccccc3C(=O)N2c2ccccc2)cc1 the results were PfHsp90 yeast 2 inactive, Shn3 inh set2 inactive, Beta cell apopt inactive and CSC inhib 133.8.
`COc1ccc(-c2c[n+](CC(=O)N3c4ccccc4Sc4ccccc43)c3n2CCC3)cc1` gave Calb FLC inactive, PfHsp90 yeast 2 inactive, Shn3 inh set2 inactive, Beta cell apopt inactive and CSC inhib inactive.
Screening O=C(Nc1ccc2c(c1)OCCO2)C(=O)NC1CC1 returned Calb FLC inactive, PfHsp90 yeast 2 inactive, Shn3 inh set2 inactive, Beta cell apopt inactive and CSC inhib inactive.
COc1ccc(-c2sc3cc4c(cc3c2-c2ccc(OCCN3CCOCC3)cc2)OCO4)cc1 was read as PfHsp90 yeast 2 inactive, Shn3 inh set2 inactive, Beta cell apopt inactive and CSC inhib 125.

High-throughput results deposited in PubChem BioAssay by Broad Institute.
